Active and inactive are the calls of the source. How the source made its calls: active means hit-call score of the fitted dose curve at least 0.9, where 1 is the maximum; inactive means score below 0.9.
Tests used:
Conditions in all cases: mRNA level, 48 h; actives raise or lower the signal
[1] = read-out: Glutamate-cysteine ligase catalytic (GCLC), GCLC (gene 2729); assay: LTEA_HepaRG_GCLC: Life Technologies and Expression Analysis (LTEA) Assay for Glutamate-cysteine ligase catalytic (GCLC) using HepaRG (AID 2283498)
Summary of the method: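 Differentiated HepaRG cells exposed 48 h in serum-free induction medium, eight-point half-log series topping at 100 uM in 0.5% DMSO, duplicates. GCLC mRNA by qRT-PCR normalized to ACTB, GAPDH and POLR2A, fitted bidirectionally versus DMSO.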

[2] = read-out: growth arrest and DNA damage 45 (GADD45G), GADD45G (gene 10912); assay: LTEA_HepaRG_GADD45G: Life Technologies and Expression Analysis (LTEA) Assay for growth arrest and DNA damage 45 (GADD45G) using HepaRG (AID 2283499)
Summary of the method: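 Gain or loss of GADD45G mRNA, quantified by TaqMan qRT-PCR against three housekeeping genes, is fitted in both directions relative to 0.5% DMSO. Human HepaRG cultures receive test chemical for 48 h at up to 100 uM.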

[3] = read-out: Glutamate-cysteine ligase regulatory (GCLM), GCLM (gene 2730); assay: LTEA_HepaRG_GCLM: Life Technologies and Expression Analysis (LTEA) Assay for Glutamate-cysteine ligase regulatory (GCLM) using HepaRG (AID 2283500)
Summary of the method: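 Differentiated human HepaRG cells exposed 48 h in serum-free induction medium to 8-point half-log concentrations (top 100 uM, 0.5% DMSO), in duplicate. GCLM mRNA quantified by qRT-PCR, normalized to ACTB, GAPDH, POLR2A; bidirectional fitting versus DMSO.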

[4] = read-out: Glutathione S-transferase M3 (GSTM3), GSTM3 (gene 2947); assay: LTEA_HepaRG_GSTM3: Life Technologies and Expression Analysis (LTEA) Assay for Glutathione S-transferase M3 (GSTM3) using HepaRG (AID 2283501)
Summary of the method: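 HepaRG, plated 48 h, then serum-free induction medium; test chemical 48 h, duplicate; 100 uM top, half-log x8, 0.5% DMSO. Read-out: GSTM3 mRNA (TaqMan qRT-PCR, Fluidigm array). Bidirectional fit vs DMSO.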

[5] = read-out: Heat shock 70 kDa protein 1 (HSPA1A), gene 3303; assay: LTEA_HepaRG_HSPA1A: Life Technologies and Expression Analysis (LTEA) Assay for Heat shock 70 kDa protein 1 (HSPA1A) using HepaRG (AID 2283502)
Summary of the method: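 Differentiated human HepaRG cells in serum-free induction medium were exposed in duplicate for 48 h to eight concentrations (top 100 uM, half-log steps, 0.5% DMSO). HSPA1A mRNA was quantified by qRT-PCR, normalized to ACTB, GAPDH and POLR2A, and fitted bidirectionally against DMSO.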

[6] = read-out: 3-Hydroxy-3-Methylglutaryl-CoA Synthase 2 (HMGCS2), HMGCS2 (gene 3158); assay: LTEA_HepaRG_HMGCS2: Life Technologies and Expression Analysis (LTEA) Assay for 3-Hydroxy-3-Methylglutaryl-CoA Synthase 2 (HMGCS2) using HepaRG (AID 2283504)
Summary of the method: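 HepaRG, plated 48 h then switched to serum-free induction media; cmpd 8-pt, max 100 uM, 1/2-log, 0.5% DMSO, n=2, 48 h. HMGCS2 mRNA by Fluidigm TaqMan qRT-PCR, ACTB/GAPDH/POLR2A norm; bidirectional fit vs DMSO.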

[7] = read-out: HGF (gene 3082); assay: LTEA_HepaRG_HGF: Life Technologies and Expression Analysis (LTEA) Assay for Hepatocyte Growth Facto (HGF) using HepaRG (AID 2283505)
Summary of the method: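 Read-out is HGF transcript level by qRT-PCR, normalized to three housekeeping genes, fitted bidirectionally against 0.5% DMSO vehicle. Human HepaRG cells received test chemicals for 48 h at up to 100 uM.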

[8] = read-out: Insulin Like Growth Factor 1 (IGF1), IGF1 (gene 3479); assay: LTEA_HepaRG_IGF1: Life Technologies and Expression Analysis (LTEA) Assay for Insulin Like Growth Factor 1 (IGF1) using HepaRG (AID 2283506)
Summary of the method: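 Differentiated human HepaRG cells were dosed for 48 h in serum-free induction medium with 0.5% DMSO, eight half-log concentrations up to 100 uM, in duplicate. IGF1 mRNA was quantified by qRT-PCR normalized to ACTB, GAPDH, POLR2A; bidirectional fitting versus DMSO.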

[9] = read-out: Insulin-like growth factor-binding protein 1 (IGFBP1), IGFBP1 (gene 3484); assay: LTEA_HepaRG_IGFBP1: Life Technologies and Expression Analysis (LTEA) Assay for Insulin-like growth factor-binding protein 1 (IGFBP1) using HepaRG (AID 2283508)
Summary of the method: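 Thawed HepaRG cells are plated for 48 h, switched to serum-free induction medium, then dosed in duplicate for another 48 h (100 uM top, half-log steps). Lysates in RLT go to qRT-PCR, and gain or loss of signal is fitted relative to vehicle.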

[10] = read-out: Interleukin 6 (IL6), IL6 (gene 3569); assay: LTEA_HepaRG_IL6: Life Technologies and Expression Analysis (LTEA) Assay for Interleukin 6 (IL6) using HepaRG (AID 2283509)
Summary of the method: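 HepaRG cells exposed in duplicate for 48 h to eight half-log concentrations, top 100 uM, in 0.5% DMSO serum-free induction medium. mRNA measured by qRT-PCR, normalized to ACTB, GAPDH and POLR2A. Bidirectional fit versus DMSO.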

[11] = read-out: Interleukin 6 Receptor (IL6R), IL6R (gene 3570); assay: LTEA_HepaRG_IL6R: Life Technologies and Expression Analysis (LTEA) Assay for Interleukin 6 Receptor (IL6R) using HepaRG (AID 2283510)
Summary of the method: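 Differentiated human HepaRG cells, plated 48 h then switched to serum-free induction medium, were dosed in duplicate for 48 h at eight half-log concentrations up to 100 uM in 0.5% DMSO. IL6R mRNA quantified by qRT-PCR, normalized to ACTB/GAPDH/POLR2A; bidirectional fit versus DMSO.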

[12] = read-out: Potassium channel subfamily K member 1 (KCNK1), KCNK1 (gene 3775); assay: LTEA_HepaRG_KCNK1: Life Technologies and Expression Analysis (LTEA) Assay for Potassium channel subfamily K member 1 (KCNK1) using HepaRG (AID 2283511)
Summary of the method: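 Differentiated HepaRG cells, 48 h exposure in serum-free induction medium with 0.5% DMSO; 8 concentrations, half-log from 100 uM, duplicate. KCNK1 mRNA by qRT-PCR, normalized to ACTB, GAPDH, POLR2A; bidirectional fit vs DMSO.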

[13] = read-out: Keratin 19 (KRT19), KRT19 (gene 3880); assay: LTEA_HepaRG_KRT19: Life Technologies and Expression Analysis (LTEA) Assay for Keratin 19 (KRT19) using HepaRG (AID 2283512)
Summary of the method: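 KRT19 transcript levels, measured by Fluidigm qRT-PCR against three housekeeping genes, are fitted for gain or loss of signal relative to DMSO. Human HepaRG cells receive test chemicals (top 100 uM, half-log steps, 0.5% DMSO) for 48 hours.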

[14] = read-out: JUN Transcription Factor, JUN (gene 3725); assay: LTEA_HepaRG_JUN: Life Technologies and Expression Analysis (LTEA) Assay for JUN Transcription Factor using HepaRG (AID 2283513)
Summary of the method: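 Differentiated HepaRG cells were exposed to chemicals for 48 h in serum-free induction medium, 8 concentrations from 100 uM in half-log steps, 0.5% DMSO vehicle, in duplicate. JUN mRNA was quantified by TaqMan qRT-PCR, normalized to ACTB, GAPDH, POLR2A.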

[15] = read-out: Lipase C (LIPC), LIPC (gene 3990); assay: LTEA_HepaRG_LIPC: Life Technologies and Expression Analysis (LTEA) Assay for Lipase C (LIPC) using HepaRG (AID 2283514)
Summary of the method: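 HepaRG cells, 48 h after plating, treated in duplicate for 48 h in serum-free induction medium over 8 half-log concentrations from 100 uM, 0.5% DMSO. LIPC mRNA by TaqMan qRT-PCR normalized to ACTB/GAPDH/POLR2A; bidirectional fit versus DMSO.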

[16] = read-out: Lipoprotein lipase (LPL), LPL (gene 4023); assay: LTEA_HepaRG_LPL: Life Technologies and Expression Analysis (LTEA) Assay for Lipoprotein lipase (LPL) using HepaRG (AID 2283515)
Summary of the method: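 Differentiated HepaRG cells, plated 48 h, then exposed 48 h in serum-free induction medium to 8 concentrations (top 100 uM, half-log steps) in 0.5% DMSO, duplicate. LPL mRNA measured by qRT-PCR, normalized to ACTB, GAPDH and POLR2A.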

[17] = read-out: MicroRNA 122 (MIR122), gene 406906; assay: LTEA_HepaRG_MIR122: Life Technologies and Expression Analysis (LTEA) Assay for MicroRNA 122 (MIR122) using HepaRG (AID 2283516); further: the transcript read is the microRNA miR-122
Summary of the method: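 Differentiated human HepaRG cells were exposed 48 h in serum-free induction medium to eight half-log concentrations (top 100 uM, 0.5% DMSO). Transcript level was measured by TaqMan qRT-PCR, normalized to ACTB, GAPDH and POLR2A, and fitted bidirectionally versus DMSO.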

[18] = read-out: matrix metalloproteinase-10 (MMP10), MMP10 (gene 4319); assay: LTEA_HepaRG_MMP10: Life Technologies and Expression Analysis (LTEA) Assay for matrix metalloproteinase-10 (MMP10) using HepaRG (AID 2283517)
Summary of the method: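 Differentiated HepaRG cells in serum-free induction medium exposed 48 h in duplicate to 8-point half-log series up to 100 uM in 0.5% DMSO. mRNA quantified by qRT-PCR, normalised to ACTB, GAPDH, POLR2A; bidirectional fit versus DMSO.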

[19] = read-out: Hypoxia-inducible factor 1-alpha (Homo sapiens) (UniProt Q16665); assay: LTEA_HepaRG_HIF1A: Life Technologies and Expression Analysis (LTEA) Assay for Hypoxia-inducible factor 1 (HIF1A) Trancription factor using HepaRG (AID 2283503);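 further: HIF1A transcript by TaqMan qRT-PCR normalized to ACTB GAPDH and POLR2A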
Summary of the method: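 HepaRG, 48 h exposure, 8-pt half-log series from 100 uM, 0.5% DMSO vehicle, duplicates. Readout: HIF1A transcript by qRT-PCR (Fluidigm array), housekeeping-normalised. Bidirectional curve fit vs DMSO baseline.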

Sequence of Hypoxia-inducible factor 1-alpha (Homo sapiens) (Q16665 whole entry, looked up): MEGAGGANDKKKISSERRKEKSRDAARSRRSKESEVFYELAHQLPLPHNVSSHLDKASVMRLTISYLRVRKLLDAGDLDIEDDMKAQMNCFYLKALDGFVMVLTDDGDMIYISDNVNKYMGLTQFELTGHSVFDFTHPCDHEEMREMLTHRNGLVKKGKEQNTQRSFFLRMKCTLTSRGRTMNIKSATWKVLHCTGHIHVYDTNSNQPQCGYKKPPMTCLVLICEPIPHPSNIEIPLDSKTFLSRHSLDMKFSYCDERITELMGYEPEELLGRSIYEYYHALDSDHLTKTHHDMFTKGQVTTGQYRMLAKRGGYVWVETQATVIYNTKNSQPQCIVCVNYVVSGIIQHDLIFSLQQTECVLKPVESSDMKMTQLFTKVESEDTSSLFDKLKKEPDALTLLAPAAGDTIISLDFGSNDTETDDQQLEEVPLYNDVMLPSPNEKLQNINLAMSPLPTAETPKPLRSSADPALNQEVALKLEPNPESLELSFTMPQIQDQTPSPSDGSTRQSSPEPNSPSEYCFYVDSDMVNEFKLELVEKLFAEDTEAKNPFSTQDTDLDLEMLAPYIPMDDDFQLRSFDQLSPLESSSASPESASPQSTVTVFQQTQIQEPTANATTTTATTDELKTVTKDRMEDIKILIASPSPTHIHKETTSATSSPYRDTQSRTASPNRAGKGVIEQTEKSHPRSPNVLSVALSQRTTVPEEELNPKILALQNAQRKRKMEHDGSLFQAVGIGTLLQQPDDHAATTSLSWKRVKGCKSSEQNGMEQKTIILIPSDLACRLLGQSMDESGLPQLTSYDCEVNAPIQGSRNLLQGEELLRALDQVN

Compound: N#C[C@@H]1CC(F)(F)CN1C(=O)CNC1CC2CCC(C1)N2c1ncccn1 (some centres undefined)
- outcome [1]: inactive
- outcome [2]: inactive
- outcome [3]: inactive
- outcome [4]: inactive
- outcome [5]: inactive
- outcome [6]: inactive
- outcome [7]: inactive
- outcome [8]: inactive
- outcome [9]: inactive
- outcome [10]: inactive
- outcome [11]: inactive
- outcome [12]: inactive
- outcome [13]: inactive
- outcome [14]: inactive
- outcome [15]: inactive
- outcome [16]: inactive
- outcome [17]: inactive
- outcome [18]: inactive

Compound: CCc1nn(C2CCCCC2)c2cc(C3(C#N)CCC(C(=O)O)CC3)ccc12 (centres undefined)
- AC50 [2]: 85.5 µM (active)
- AC50 [3]: 50 µM (active)
- outcome [4]: inactive
- AC50 [5]: 12.2 µM (active)
- outcome [19]: inactive
- AC50 [6]: 81.8 µM (active)
- outcome [7]: inactive
- AC50 [8]: 57.3 µM (active)
- AC50 [9]: 75.7 µM (active)
- AC50 [10]: 84.9 µM (active)
- outcome [11]: inactive
- AC50 [12]: 13.1 µM (active)
- AC50 [13]: 90.5 µM (active)
- outcome [14]: inactive
- AC50 [15]: 78.9 µM (active)
- AC50 [16]: 37.2 µM (active)
- AC50 [17]: 80.1 µM (active)
- AC50 [18]: 81.6 µM (active)

Compound: CCOC(=O)CC(O)(CC(=O)OCC)C(=O)OCC
- outcome [1]: inactive
- outcome [2]: inactive
- outcome [3]: inactive
- outcome [4]: inactive
- outcome [5]: inactive
- outcome [6]: inactive
- outcome [7]: inactive
- outcome [8]: inactive
- outcome [9]: inactive
- outcome [10]: inactive
- outcome [11]: inactive
- outcome [12]: inactive
- outcome [13]: inactive
- outcome [14]: inactive
- outcome [15]: inactive
- outcome [16]: inactive
- outcome [17]: inactive
- outcome [18]: inactive

— PubChem BioAssay (EPA / NIEHS)
